Assay results taken from PubChem BioAssay (Tox21).
Inconclusive results are not listed. Calls of active or inactive are those of the source. Unless noted, calls follow the shape of the dose curve; as a rule, active = well fitted inhibition curve with a large enough effect in the repeat runs; inconclusive = weak or mixed curves; inactive = no such curve, though single readings can be large or run the other way.

Assay: qHTS assay to identify small molecule antagonists of the estrogen related receptor (ERR) signaling pathway from Tox21 library (AID 1224848); also: nearly all actives have a fitted effect of over 50% in size; also: potency is read from the fitted curve at half-maximal effect
Conditions: ERR reporter cell line, luciferase antagonist mode, 18 h; series mostly up to 92.4 µM
How it was run: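 First, 2,000 ERR cells per well were plated and held 6 h at 37 C/5% CO2. Next, compounds in DMSO were pinned in and left 18 h at 37 C. Finally, ONE-Glo was added and luminescence read after 30 min at room temperature.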
% is scaled to controls: 0 for no effect and ±100 for the full control effect.

Row | SMILES | Potency
1 | CCN(CC)C(=O)c1cc(S(=O)(=O)Cc2ccccc2)c(N2CCC(c3ccccc3)CC2)cc1N(CC)CCN(C)C | 21.4 µM (active)
2 | CC(C)(c1cc(Br)c(OCC(Br)CBr)c(Br)c1)c1cc(Br)c(OCC(Br)CBr)c(Br)c1 (stereo unspecified) | inactive
3 | COc1cc(/C=C/c2ccccc2)oc(=O)c1 | inactive
4 | CCOC(=O)NNc1ccc(N(CC)CC(C)O)nn1 (stereo unspecified) | inactive
5 | O=C1CCCCCCCCCCCCCCCO1 | inactive
6 | CC1=Nc2ccccc2C1(C)C | inactive
7 | O=C1C(c2[nH]c3ccc(S(=O)(=O)O)cc3c2O)=Nc2ccc(S(=O)(=O)O)cc21 | inactive
8 | Nc1ccc(NCCO)c([N+](=O)[O-])c1 | inactive
9 | CCC(COC(=O)CCS)(COC(=O)CCS)COC(=O)CCS | inactive
10 | CCCCCCC1CCCC(=O)O1 (stereo unspecified) | inactive
11 | [Cl][Pt-2]([Cl])([Cl])[Cl] | inactive
12 | C=C(C)C(=O)OCCCCCCCCCC | inactive
13 | CCc1ccc(Br)cc1 | inactive
14 | Cc1c(C)c2c(c(C)c1OC(=O)c1cccnc1)CC[C@@](C)(CCC[C@H](C)CCC[C@H](C)CCCC(C)C)O2 | inactive
15 | Cc1cccc(C(=O)O)c1O | inactive
16 | Cc1cccc2cccnc12 | inactive
17 | Nc1nc2c(ncn2COCCO)c(=O)[nH]1 | inactive
18 | Cc1ccc(C(C)C)cc2c(C)ccc1-2 | inactive

Assay: qHTS assay to identify small molecule agonists of the estrogen related receptor (ERR) signaling pathway from Tox21 library (AID 1224849; calls by dose curve; also: nearly all actives have a fitted effect of over 15% in size)
Conditions: ERR reporter cell line, ONE-Glo luciferase, 18 h; at 42.5 µM (top of the series)
How it was run: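 Luminescence readout (ONE-Glo, 30 min RT) after 18 h compound exposure at 37 C of NTP-supplied ERR reporter cells; cells were plated 6 h before compound addition by pin tool.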

Row | SMILES | activity change, positive = activation
19 | CCN(CC)C(=O)c1cc(S(=O)(=O)Cc2ccccc2)c(N2CCC(c3ccccc3)CC2)cc1N(CC)CCN(C)C | -79.2% (inactive)
20 | CC(C)(c1cc(Br)c(OCC(Br)CBr)c(Br)c1)c1cc(Br)c(OCC(Br)CBr)c(Br)c1 (stereo unspecified) | 2.35% (inactive)
21 | CCOC(=O)NNc1ccc(N(CC)CC(C)O)nn1 (stereo unspecified) | 0.457% (inactive)
22 | Cc1c(C)c2c(c(C)c1OC(=O)c1cccnc1)CC[C@@](C)(CCC[C@H](C)CCC[C@H](C)CCCC(C)C)O2 | 3.86% (inactive)
23 | Cc1cccc(C(=O)O)c1O | 0.112% (inactive)
24 | Nc1nc2c(ncn2COCCO)c(=O)[nH]1 | -1.87% (inactive)
25 | Cc1ccc(C(C)C)cc2c(C)ccc1-2 | -2.57% (inactive)

Same assay, conditions: ERR reporter cell line, ONE-Glo luciferase, 18 h; at 92.4 µM (top of the series)

Row | SMILES | activity change, positive = activation
26 | COc1cc(/C=C/c2ccccc2)oc(=O)c1 | 36.4% (active)
27 | O=C1CCCCCCCCCCCCCCCO1 | -5.05% (inactive)
28 | O=C1C(c2[nH]c3ccc(S(=O)(=O)O)cc3c2O)=Nc2ccc(S(=O)(=O)O)cc21 | -7.96% (inactive)
29 | COc1cc(S(=O)(=O)O)c(C)cc1N=Nc1c(O)ccc2cc(S(=O)(=O)O)ccc12 | -21.5% (inactive)
30 | Nc1ccc(NCCO)c([N+](=O)[O-])c1 | -17.2% (inactive)
31 | CCC(COC(=O)CCS)(COC(=O)CCS)COC(=O)CCS | 4.52% (inactive)
32 | CCCCCCC1CCCC(=O)O1 (stereo unspecified) | 0.936% (inactive)
33 | [Cl][Pt-2]([Cl])([Cl])[Cl] | -8.8% (inactive)
34 | C=C(C)C(=O)OCCCCCCCCCC | 2.01% (inactive)
35 | CCc1ccc(Br)cc1 | 5.1% (inactive)
36 | Cc1cccc2cccnc12 | 0.0767% (inactive)
